About 250 (21%) of roughly 1,200 compounds were called active. Rule as the data show it: active = inhibition above about 20%; inactive = the rest. Only a sample is shown.

The target in the assay is Neuropeptide Y receptor type 1 (Homo sapiens) (UniProt P25929). Nature of the assay: NPY-Y1 receptor antagonists, retest of hits, confirmation, HEK293-CNG cells, membrane potential fluorescence, triplicate (AID 1254).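 Also: 0% = vehicle with agonist plus stimulus and 100% = stimulus alone without agonist.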 The conditions noted are these: cAMP, at 3.6 µM, hits give high values, NPY challenge against isoproterenol-raised cAMP.
Neuropeptide Y receptor type 1 (Homo sapiens), sequence (P25929 whole entry, looked up): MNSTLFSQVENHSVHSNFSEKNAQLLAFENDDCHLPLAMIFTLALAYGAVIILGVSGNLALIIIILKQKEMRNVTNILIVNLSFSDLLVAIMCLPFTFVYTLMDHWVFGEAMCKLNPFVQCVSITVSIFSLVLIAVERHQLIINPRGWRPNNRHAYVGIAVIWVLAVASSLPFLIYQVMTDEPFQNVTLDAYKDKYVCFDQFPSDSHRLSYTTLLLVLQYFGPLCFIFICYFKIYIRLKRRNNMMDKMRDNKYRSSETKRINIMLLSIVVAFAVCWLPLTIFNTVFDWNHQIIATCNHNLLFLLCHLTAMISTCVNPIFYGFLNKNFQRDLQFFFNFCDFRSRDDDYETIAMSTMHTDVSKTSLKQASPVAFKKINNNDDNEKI
Usually inhibition stands for the relative decrease from the control value, in per cent. As for `CCOC(=O)CSc1nc2c(sc(=S)n2CCc2ccccc2)c(=O)n1Cc1ccco1`, the inhibition is 18.3% (inactive).

On to `Cc1ccc(N2C(=O)C3N=NN(CC(=O)N4N=C(c5cccc6ccccc56)CC4c4ccccc4)C3C2=O)cc1` (stereo unspecified), for which the inhibition was 0.57% (inactive).

In the case of `Cc1cc(C(C)(C)C)oc1C(=O)N(CC(=O)NC1CCCC1)Cc1ccc(Cl)cc1`, the inhibition is 25.8% (active).

For `NC(N)=N/N=C/c1ccc(OCc2ccc(Cl)cc2Cl)cc1`, the inhibition is 11.7% (inactive).

Consider `CC(=O)OC(C)C[N+](C)(C)C` (stereo unspecified), for which the inhibition was 15.3% (inactive).

In the case of `Oc1ccc(-c2[nH]ncc2-c2nc3ccccc3s2)c(O)c1`, the inhibition is 53% (active).

On to `COc1cccc(CNCCc2c[nH]c3ccccc23)c1OCc1ccccc1F`, for which the inhibition was 9.73% (inactive).

On to `OC(COCCC12CC3CC(CC(C3)C1)C2)CN1CCCCC1` (stereo unspecified), for which the inhibition is 3.08% (inactive).

Take `Cc1ccc2nc(-c3ccccn3)cc(C(=O)Nc3ccc4c(c3)OCO4)c2c1`: the inhibition was 27% (active).

`CCCOc1ccc2c3c(c(=O)oc2c1OCCC)CCC3`: the inhibition was 5.13% (inactive).

As for `CC(=O)N1CC(C)c2scc(C)[n+]2-c2ccccc21` (stereo unspecified), the inhibition is -0.57% (inactive).

Turning to `COc1ccccc1N1CCN(C(=O)CN(Cc2ccc(Cl)cc2)S(C)(=O)=O)CC1`, the inhibition was 11.6% (inactive).

Regarding `CC(C)Cn1cnc2c1c(=O)n(CC(O)c1ccccc1)c(=O)n2CC(C)C` (stereo unspecified), the inhibition was -1.75% (inactive).

For `Cc1ccc(C(=O)C[n+]2cc(-c3ccccc3)n3c2CCCCC3)cc1`, the inhibition is 22.1% (active).

As for `CCc1ccc(CNC(=O)C2CCCN(c3nc4ccccc4o3)C2)cc1` (stereo unspecified), the inhibition was 13.2% (inactive).

Regarding `Clc1ccccc1-c1cc(COc2ccc3ccccc3c2)no1`, the inhibition is 13.6% (inactive).

On to `CS(=O)(=O)N1CCCC(C(=O)N2CCOCC2)C1` (stereo unspecified), for which the inhibition is -0.5% (inactive).

For `CCCCCCC(=O)Nc1nc(C)c(-c2csc(Nc3cccc(OC)c3)n2)s1`, the inhibition is 17.8% (inactive).

Regarding `CC(Nc1nc(N2CCN(CCO)CC2)nc2ccccc12)c1ccccc1` (stereo unspecified), the inhibition is 4.06% (inactive).

On to `Cc1ccc(Cn2c(NC(=O)c3ccco3)nc3ccccc32)cc1`, for which the inhibition was 17.4% (inactive).

As for `CCOC(=O)N1CCN(S(=O)(=O)c2ccc(C(=O)Nc3ccc(F)cc3F)cc2)CC1`, the inhibition is 2.56% (inactive).

As for `CCC(=O)c1c[nH]c(C(=O)NCC2CCCO2)c1` (stereo unspecified), the inhibition is 0.28% (inactive).

In the case of `CCOC(=O)c1nn(-c2cccc(C)c2)cc1C(=O)c1ccccc1`, the inhibition is 5.58% (inactive).

For the compound `CCN1CCN(CCNC(=O)c2ccc(/C=C3/Sc4ccccc4N(Cc4cccc(C)c4)C3=O)cc2)CC1`, the inhibition was 14.5% (inactive).

As for `O=C(NCCCN1CCOCC1)c1cnn2c(-c3ccccc3)cc(-c3ccccc3)nc12`, the inhibition is 25% (active).

Regarding `CCCOC(=O)c1[nH]c2c(c1C)C(=O)CC(c1cccs1)C2` (stereo unspecified), the inhibition is 7.07% (inactive).

Source of the values: PubChem BioAssay AID1254 (The Scripps Research Institute Molecular Screening Center, 2008).
